Shown is part of a subset that was picked to be rich in the strongest signals.
Columns and labels:
Test in all cases: glycan array binding signal (z-score within array); higher = stronger binding
Conditions in all cases: glycan notation: IUPAC condensed, linker removed
[1] = molecular target: Fuc(a1-2)[Gal(a1-3)]Gal(b1-4)Glc
Summary of the method: (§1)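 Glycan array binding is given as a within-array Z-score, which can be read as non-binding when negative. The arrays, 3228 of them, came from the Consortium for Functional Glycomics database and were retained only where the protein sequence was available. Z-scores were averaged across arrays of the same protein sequence at different concentrations or buffers and across linkers.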

[2] = molecular target: Fuc(a1-3)[Gal(b1-4)]GlcNAc
Summary of the method: as §1

Gal(a1-6)Glc = molecular target: Gal(a1-6)Glc
Summary of the method: as §1

Gal(b1-3)Gal = molecular target: Gal(b1-3)Gal
Summary of the method: as §1

[3] = molecular target: Gal(b1-3)GalNAc(b1-3)Gal(b1-4)GlcNAc
Summary of the method: as §1

[4] = molecular target: Gal(b1-3)GalNAc(b1-4)[Neu5Ac(a2-3)]Gal(b1-4)Glc
Summary of the method: as §1

[5] = molecular target: Gal(b1-4)GlcNAc(b1-6)[Gal(b1-3)]GalNAc
Summary of the method: as §1

Gal3S(b1-3)GalNAc = molecular target: Gal3S(b1-3)GalNAc
Summary of the method: as §1

Gal3S(b1-4)Glc = molecular target: Gal3S(b1-4)Glc
Summary of the method: as §1

Gal3S(b1-4)Glc6S = molecular target: Gal3S(b1-4)Glc6S
Summary of the method: as §1

[6] = molecular target: GalNAc(b1-3)Gal(a1-4)Gal(b1-4)GlcNAc
Summary of the method: as §1

GalNAc(b1-4)GlcNAc = molecular target: GalNAc(b1-4)GlcNAc
Summary of the method: as §1

[7] = molecular target: Man(a1-2)Man(a1-3)[Man(a1-3)[Man(a1-6)]Man(a1-6)]Man(b1-4)GlcNAc(b1-4)GlcNAc
Summary of the method: as §1

[8] = molecular target: Man(a1-3)[Man(a1-6)]Man(a1-6)[Man(a1-3)]Man(b1-4)GlcNAc(b1-4)GlcNAc
Summary of the method: as §1

[9] = molecular target: Neu5Ac(a2-3)Gal(b1-3)GalNAc(b1-3)Gal(a1-4)Gal(b1-4)Glc
Summary of the method: as §1

[10] = molecular target: Neu5Ac(a2-3)Gal(b1-3)[Neu5Ac(a2-6)]GalNAc
Summary of the method: as §1

Neu5Ac(a2-3)Gal(b1-4)Glc = molecular target: Neu5Ac(a2-3)Gal(b1-4)Glc
Summary of the method: as §1

[11] = molecular target: Neu5Ac(a2-3)Gal(b1-4)GlcNAc6S
Summary of the method: as §1

Neu5Ac(a2-3)GalNAc = molecular target: Neu5Ac(a2-3)GalNAc
Summary of the method: as §1

[12] = molecular target: Neu5Ac9Ac(a2-6)Gal(b1-4)GlcNAc
Summary of the method: as §1

B1: EcCDA (Encephalitazoon cuniculi), Q8SU65 (protein)
chain: MLLCLLYFTSSWCSGSDVPDVCTNSGMIAINFVDGPVRGVTDRILNTLDELGVKATFSFTVNQKAVGNVGQLYRRAVEEGHNVALRVDPSMDEGYQCLSQDALENNVDREIDTIDGLSGTEIRYAAVPICNGQVNSEMYNILTERGVLPVGYTFCPYDYDDPVGEFESMIEGSDPKHHSFIILMHDGQEADTSRLENMVKIGKDKGYRFVNMDECLQGYKGAPGDPELSLRGKGVESIGKGFLPFFLMMLVRLL
glycan array binding signal (z-score) [1]: 2.96
glycan array binding signal (z-score) [2]: -0.055
glycan array binding signal (z-score) (Gal(a1-6)Glc): 3.02
glycan array binding signal (z-score) (Gal(b1-3)Gal): -0.337
glycan array binding signal (z-score) [3]: -0.363
glycan array binding signal (z-score) [4]: -0.234
glycan array binding signal (z-score) [5]: -0.1
glycan array binding signal (z-score) (Gal3S(b1-3)GalNAc): 0.115
glycan array binding signal (z-score) (Gal3S(b1-4)Glc): 0.022
glycan array binding signal (z-score) (Gal3S(b1-4)Glc6S): 5.58
glycan array binding signal (z-score) [6]: 1.6
glycan array binding signal (z-score) (GalNAc(b1-4)GlcNAc): -0.289
glycan array binding signal (z-score) [7]: -0.2
glycan array binding signal (z-score) [8]: -0.34
glycan array binding signal (z-score) [9]: -0.476
glycan array binding signal (z-score) [10]: -0.318
glycan array binding signal (z-score) (Neu5Ac(a2-3)Gal(b1-4)Glc): -0.322
glycan array binding signal (z-score) [11]: -0.284
glycan array binding signal (z-score) (Neu5Ac(a2-3)GalNAc): 0.071
glycan array binding signal (z-score) [12]: 4.58

— the supplement of paper PMC8728848
